# Experimental data reported in PubChem BioAssay (NCI).
# Compounds without any hit were thinned out: in the full panel of roughly 83,000, 20% have a hit.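 Single-dose data. Exposure time 48 hours. Values below 10 considered active.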 Unmarked numbers belong to inactive results. Calls of active or inactive are those of the source.
# Legend:
# Assay in all cases: NCI-60 one-dose screen, 48 h (100 = growth as untreated, 0 = no growth, -100 = all killed)
# Details in all cases: 10 µM unless noted
# SR leukemia = tested on: SR leukemia
# RPMI-8226 leukemia = tested on: RPMI-8226 leukemia
# OVCAR-8 ovarian = tested on: OVCAR-8 ovarian
# OVCAR-5 ovarian = tested on: OVCAR-5 ovarian
# OVCAR-4 ovarian = tested on: OVCAR-4 ovarian
# SK-OV-3 ovarian = tested on: SK-OV-3 ovarian
# IGROV1 ovarian = tested on: IGROV1 ovarian
# OVCAR-3 ovarian = tested on: OVCAR-3 ovarian
# HS 578T breast = tested on: HS 578T breast
# NCI/ADR-RES ovarian = tested on: NCI/ADR-RES ovarian
# T-47D breast = tested on: T-47D breast
# BT-549 breast = tested on: BT-549 breast
# MDA-MB-435 melanoma = tested on: MDA-MB-435 melanoma
# SW-620 colon = tested on: SW-620 colon
# MCF7 breast = tested on: MCF7 breast
# HCT-116 colon = tested on: HCT-116 colon
# HCC-2998 colon = tested on: HCC-2998 colon
# KM12 colon = tested on: KM12 colon
SMILES,growth (SR leukemia) [%],growth (RPMI-8226 leukemia) [%],growth (OVCAR-8 ovarian) [%],growth (OVCAR-5 ovarian) [%],growth (OVCAR-4 ovarian) [%],growth (SK-OV-3 ovarian) [%],growth (IGROV1 ovarian),growth (OVCAR-3 ovarian) [%],growth (HS 578T breast) [%],growth (NCI/ADR-RES ovarian) [%],growth (T-47D breast) [%],growth (BT-549 breast) [%],growth (MDA-MB-435 melanoma),growth (SW-620 colon) [%],growth (MCF7 breast),growth (HCT-116 colon),growth (HCC-2998 colon) [%],growth (KM12 colon)
CC1CCN(C(=O)CSc2nc3sc4c(c3c(=O)[nH]2)CCCC4)CC1,85.5,82.4,102,102,108,103,87.7%,116,113,109,102,95.2,95.6%,108,109%,112%,120,120%
CCN(CC)CCC(=O)c1cccc2ccccc12,53.4,44.4,104,98.3,119,121,101%,113,101,104,85.1,110,108%,104,63.9%,109%,97.1,103%
COc1ccc(S(=O)(=O)NCCNc2nccc(-c3c(-c4ccccc4)nc4sccn34)n2)cc1,12.8,27.4,26.7,73.8,27.8,23,6.6% (active),12.4,47,17.1,10.9,34.7,11.2%,36.5,4.01% (active),9.81% (active),60.7,9.45% (active)
COC(=O)C(CC(=O)c1ccc(-c2ccccc2)cc1)c1ccccc1 (centres undefined),24.2,88.3,77.5,84.1,71.6,85.2,64.7%,10.6,71.7,17.5,51.9,71.2,5.69% (active),26.9,16.2%,23.5%,96.5,55.6%
COc1cc2c(cc1OCCCCn1c(-c3cc(=O)c4ccccc4o3)nc3ccccc31)N=C[C@@H]1CCCN1C2=O,39.8,67.7,106,111,108,109,-16.3% (active),111,116,110,79.4,101,94.9%,86.6,72.6%,101%,128,105%
O=C(Cc1c(F)cccc1Cl)Nc1ccc(S(=O)(=O)Nc2ncccn2)cc1,52,70.4,113,103,101,102,-23.2% (active),109,111,108,102,90.8,101%,102,96.2%,102%,97.3,111%
Cc1ccnc2nc(C(=O)OCC(=O)Nc3ccc(-c4ccccc4)cc3)nn12,53.3,98.1,102,96,95,116,-5.67% (active),112,125,98.3,111,96.3,107%,109,105%,96%,105,119%
COc1ccc(-c2nnc(COc3ccc(NS(=O)(=O)c4ccc(OC)cc4)cc3F)o2)cc1,50.6,43.4,82.5,94.2,57.3,83.9,84.5%,76.7,88.2,55.3,31.6,84.7,81.4%,94.3,69.5%,67.2%,93.1,73.4%
